“And” between values parts separate entries of the source, which are not always exact repeats. Equal values may be shown once. Read-outs that look alike come from different tables or passages of the source.
Experiments:
WNK4 = settings: concentration: 1 μM, replicates: in singlicate; n = 1
YANK1 = test system: T1, YANK1; settings: concentration: 1 μM, replicates: in singlicate, n = 1
T1 construct: gene STK32A

YANK2 = test system: T2, YANK2; settings: concentration: 1 μM, replicates: in singlicate, n = 1
T2 construct: gene STK32B

YANK3 = test system: T3, YANK3; settings: concentration: 1 μM, replicates: in singlicate, n = 1
T3 construct: gene STK32C

YES = test system: T4, YES; settings: concentration: 1 μM, replicates: in singlicate; n = 1
T4 construct: gene YES1

YSK1 = test system: T5, YSK1; settings: concentration: 1 μM, replicates: in singlicate; n = 1
T5 construct: gene STK25

YSK4 = test system: T6, YSK4; settings: concentration: 1 μM, replicates: in singlicate, n = 1
T6 construct: gene MAP3K19

ZAK = settings: concentration: 1 μM, replicates: in singlicate, n = 1
ZAP70 = settings: concentration: 1 μM, replicates: in singlicate, n = 1
p38-alpha = test system: T7, p38-alpha; settings: concentration: 1 μM, replicates: in singlicate, n = 1
T7 construct: gene MAPK14
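Note: KINOMEscan kinase panel screen.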

SMILES	%Inh (WNK4) [%]	%Inh (YANK1) [%]	%Inh (YANK2) [%]	%Inh (YANK3) [%]	%Inh (YES) [%]	%Inh (YSK1) [%]	%Inh (YSK4) [%]	%Inh (ZAK) [%]	%Inh (ZAP70) [%]	%Inh (p38-alpha) [%]	%Inh (YANK1; 1 µM)	%Inh (YANK2; 1 µM)	%Inh (YANK3; 1 µM)	%Inh (YSK4; 1 µM)	%Inh (ZAK; 1 µM)	%Inh (ZAP70; 1 µM)	%Inh (p38-alpha; 1 µM)
O=c1cc(N2CCOCC2)nc2n(Cc3cccc(Cl)c3)ccn12 [GSK2296823]	0	0	0	18	23	10	19	0	0	0							
Clc1ccc(-c2cc(-c3c[nH]nc3-c3ccccn3)ccn2)cc1 [GW681251]	0	0	0	0	0	0	0	14	47	45							
Cc1ccc(C)c(NC(=O)NCCNc2ccnc(Nc3ccc(F)cc3)n2)c1 [GSK1379878]	23	0	0	0	0	0	0	34	0	6							
OCCOCCn1ccc2ncnc(Nc3ccc(Oc4cccc(Cl)c4)c(Cl)c3)c21	0	0	0	0	0	0	0	0	0	0							
Clc1cccc(-c2nc(Nc3ccncc3)c3ccccc3n2)c1 [GW873004]	0	0	0	0	34	0	0	0	0	0							
Cc1cccc(-c2nc(Nc3ccc4[nH]nnc4c3)c3ccccc3n2)n1 [GW867587]	0	0	0	1	0	0	0	0	0	0							
Nc1n[nH]c2nnc(-c3ccccc3)cc12 [SB-517389]	0	13	0	21	16	0	75	24	0	0							
O=C(NCCCN1CCCC1=O)c1cnc(NCc2cc(Cl)ccc2Cl)nc1NC1CCNCC1	0	1	0	0	0	5	54	0	0	0							
O=C(CCO)NCCn1ccc2ncnc(Nc3ccc(Oc4cccc(C(F)(F)F)c4)c(Cl)c3)c21	0	0	0	0	0	0	0	0	0	0							
Cn1ccc2ncnc(Nc3ccc(Oc4cccc(Cl)c4)c(Cl)c3)c21	34	0	14	17	0	0	11	30	0	17							
Fc1ccc(-c2ncn(CCCNCc3ccccc3)c2-c2ccncc2)cc1	0	17	0	7	17	0	9	10	11	77							
Cc1ccc(NC(=O)c2cccc(C#N)c2)cc1-c1ccc(C(=O)Nc2ccncc2)cc1 [GSK1398463]	3	14	0	11	24	9	64	12	0	47							
Cl.Cn1ccc(-c2cccc(Nc3ccnc4cc(-c5nccs5)ccc34)c2)n1 [GW525701]	66	0	10	0	21	17	41	0	74	9							
CS(=O)(=O)CCNCc1nc(-c2ccc3ncnc(Nc4ccc(OCc5cccc(F)c5)c(Cl)c4)c3c2)cs1.Cl [GW583340]	0	0	0	0	3	0	17	91.6	0	18							
Cn1ccc2ncnc(Oc3ccc(NC(=O)Nc4cccnc4)c(Cl)c3)c21	0	0	13	7	0	0	0	3	0	14							
CCc1nc(-c2cccc(N(C)S(=O)(=O)c3ccccc3)c2)c(-c2ccnc(Nc3ccc(N4CCN(C(C)=O)CC4)nc3)n2)s1 [GSK1645895]	0	5	18	11	33	26	29	83	0	60							
COc1ccc(Nc2nccc(N3CCC(NC(=O)Nc4ccc5c(c4)OCO5)C3)n2)cc1 (stereo not drawn) [GSK1379745]	24	3	15	16	0	0	7	0	0	12							

SMILES	%Inh (WNK4) [%]	%Inh (YANK1) [%]	%Inh (YANK2) [%]	%Inh (YANK3) [%]	%Inh (YES) [%]	%Inh (YSK1) [%]	%Inh (YSK4) [%]	%Inh (ZAK) [%]	%Inh (ZAP70) [%]	%Inh (p38-alpha) [%]	%Inh (YANK1; 1 µM)	%Inh (YANK2; 1 µM)	%Inh (YANK3; 1 µM)	%Inh (YSK4; 1 µM)	%Inh (ZAK; 1 µM)	%Inh (ZAP70; 1 µM)	%Inh (p38-alpha; 1 µM)
COc1ccc(-c2nc3n(c2-c2ccncc2)CCC3)cc1 [SKF-104493]	17				0	0					0% and 10%	13% and 0%	0% and 4%	0% and 100%	0% and 8%	0% and 8%	80% and 97.8%
COc1cc2ncnc(Nc3ccc(OCc4ccccc4Br)c(Cl)c3)c2cc1OC.Cl [GI261590]	52	0	0	21	31	0	33	33	19	63							
C[C@@H]1CCN(C(=O)CO)C[C@@H]1N(C)c1ncnc2[nH]ccc12	0	19	0	0	0	0	7	7	0	5							
COc1cc2c(Nc3cccc(NC(=O)c4ccccc4)c3)ncnc2cc1OCCCN1CCOCC1 [GSK223810]	0	7	0	2	15	12	36	0	0	81							
COc1ccc(NC(=O)Nc2ccc(C)c(-c3ccc(C(=O)Nc4ccncc4)cc3)c2)cc1 [GSK1398475]	0	0	0	7	13	13	9	6	0	60							
CSc1ccc(NC2=C(c3ccccc3Cl)C(=O)NC2=O)cc1 [SB-342411]	0	12	0	9	9	60	0	20	0	0							
Cn1cc(-c2ccc3c(c2)CCN3C(=O)Cc2cccc(C(F)(F)F)c2)c2c(N)ncnc21 [GSK2606414]	0	10	0	19	0	0	34	0	0	0							
O=C(Nc1n[nH]c2nc(-c3ccco3)c(Br)cc12)c1ccc(CN2CCCC2)cc1.O=C(O)[C@H](O)[C@@H](O)C(=O)O [SB-742352]	0	0	0	0	1	0	49	29	0	0							
CCCc1ccc(S(=O)(=O)NC2CCN(c3ccnc(Nc4ccc(OC)cc4)n3)C2)cc1 (stereo not drawn) [GSK1379737]	45	0	0	16	5	0	30	8	0	10							
CNc1nccc(-c2c(-c3ccc(F)cc3)ncn2CCCN2CCOCC2)n1 [SB-222516]	0	0	0	0	0	0	7	6	5	13							
COC(=O)c1c(-c2ccccc2)c2cc(Cl)ccc2c(=O)n1Cc1ccc(S(C)(=O)=O)cc1	27	0	15	0	0	0	2	5	0	17							
C[C@H]1CC[C@@H](C(=O)Nc2ccccc2)CN1c1cc(-c2ccc3c(N)n[nH]c3c2)nc(N)n1 [GSK2283293]	28	13	0	4	10	0	16	2	0	0							
COc1ccc(NC(=O)c2ccc(-c3cc(-c4nnc(C)o4)ccc3C)cc2)cc1 [GW595885]	34	16	7	0	16	0	34	2	0	97.7							
Nc1nc(-c2ccccn2)c(-c2ccnc3ccccc23)s1 [GW548057]	88	0	7	0	13	14	4	0	4	54							
CSc1nn2c(=O)cc(N3CCOCC3)nc2n1Cc1cccc(Cl)c1Cl [GSK2347225]	0	16	7	19	31	12	0	0	0	0							
Cl.O=S(=O)(c1cccc(F)c1)c1ccc(Nc2ncnc3cc(Br)sc23)cc1Cl [GSK306886]	0	0	0	0	14	30	0	6	0	42							

— PMC5540273 (PLoS ONE, 2017)
